Test results from paper PMC4336329 (PLoS ONE, 2015).
In all, about 310,000 compounds went through this assay and about 14,000 (4.5%) showed an effect of 50% or more. The effect is printed as a negative number. The sample as a whole holds a higher share of strong results than the screen did.

These compounds were tested against human ether-à-go-go-related gene (hERG) potassium channel (human, UniProt Q12809) (assay: primary screen, population patch clamp on CHO cells stably expressing hERG; higher = less effect of the substance).
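Also: peak tail current of the secondary pulse compared with the same well before compound.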

Chain of human ether-à-go-go-related gene (hERG) potassium channel (Q12809 whole entry, looked up): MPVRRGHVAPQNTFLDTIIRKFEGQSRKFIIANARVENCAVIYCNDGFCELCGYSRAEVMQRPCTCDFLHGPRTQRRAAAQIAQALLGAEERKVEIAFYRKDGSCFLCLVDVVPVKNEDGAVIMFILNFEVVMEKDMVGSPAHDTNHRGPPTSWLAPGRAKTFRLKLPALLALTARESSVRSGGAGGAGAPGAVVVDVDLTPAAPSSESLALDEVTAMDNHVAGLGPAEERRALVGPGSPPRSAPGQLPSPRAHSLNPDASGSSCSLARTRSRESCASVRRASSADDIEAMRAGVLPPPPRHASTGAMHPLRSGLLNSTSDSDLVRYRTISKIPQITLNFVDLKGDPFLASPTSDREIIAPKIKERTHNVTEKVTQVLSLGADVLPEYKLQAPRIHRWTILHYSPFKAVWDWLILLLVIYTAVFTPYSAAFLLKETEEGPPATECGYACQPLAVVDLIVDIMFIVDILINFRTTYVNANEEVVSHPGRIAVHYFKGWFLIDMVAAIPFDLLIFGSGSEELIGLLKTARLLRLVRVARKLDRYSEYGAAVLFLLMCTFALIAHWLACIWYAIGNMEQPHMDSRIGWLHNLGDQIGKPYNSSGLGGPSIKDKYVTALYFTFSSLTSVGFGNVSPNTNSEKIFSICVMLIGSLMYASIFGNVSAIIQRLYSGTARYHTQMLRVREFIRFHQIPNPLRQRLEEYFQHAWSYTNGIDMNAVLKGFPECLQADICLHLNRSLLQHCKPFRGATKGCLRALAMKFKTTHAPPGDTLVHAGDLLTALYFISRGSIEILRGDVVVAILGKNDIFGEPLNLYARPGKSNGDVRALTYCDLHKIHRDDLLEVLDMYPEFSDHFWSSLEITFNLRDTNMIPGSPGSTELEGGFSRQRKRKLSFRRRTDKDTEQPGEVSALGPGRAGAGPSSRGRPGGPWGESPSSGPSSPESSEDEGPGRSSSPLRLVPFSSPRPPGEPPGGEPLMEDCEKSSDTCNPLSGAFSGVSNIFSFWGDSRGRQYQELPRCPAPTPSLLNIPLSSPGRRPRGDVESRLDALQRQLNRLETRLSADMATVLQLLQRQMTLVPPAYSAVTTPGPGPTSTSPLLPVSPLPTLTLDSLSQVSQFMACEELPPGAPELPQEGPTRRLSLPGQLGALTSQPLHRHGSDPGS

Row | SMILES | hERG current change (%, negative = inhibition) at 10uM [%]
1 | O=C(Nn1c(C2CCCCC2)nc2ccccc2c1=O)c1ccc(Cl)c([N+](=O)[O-])c1 | -9.26
2 | CCN(C(=O)Cn1cnc2cc([N+](=O)[O-])ccc2c1=O)C1CCS(=O)(=O)C1 (stereo not drawn) | 1.53
3 | Cc1ccc(NC(=O)c2cnn(-c3ccccc3)c2NC(=O)c2ccco2)cc1 | 2.02
4 | N/C(=N/OCC(=O)Nc1cccc2ccccc12)c1nonc1N | -14
5 | CCc1ccc(NC(=O)CSc2nc(=O)n(CCCN(C)C)c3c2CCC3)cc1 | -42.3
6 | COc1ccc(S(=O)(=O)N2CCCCC2)cc1NC(=O)c1ccc([N+](=O)[O-])o1 | -2.81
7 | CCN(CC)CCCn1c2c(c(SCC(=O)Nc3ccccc3Cl)nc1=O)CCC2 | -55.4
8 | CCc1noc(C)c1C(=O)OC(C)C(=O)Nc1ccccc1OC (stereo not drawn) | -12.8
9 | CC(C)C[C@@H](CSc1ccccc1)N1CCN(CC(C)C)CCC1=O | -75
10 | Cc1ccc(N2CC(C(=O)N3CCC4(CC3)CC(=O)c3ccccc3O4)CC2=O)cc1 (stereo not drawn) | -71.6
11 | COc1ccc(OCC(=O)O/N=C(\N)c2ccc(OC)c(OC)c2)cc1 | 7.84
12 | Nc1ccc2sc(N)nc2c1 | 12.2
13 | COc1ccc(-c2cc(C(=O)Nc3cc(C)on3)no2)cc1 | 19.9
14 | Cc1noc(C)c1COc1ccc(C(=O)O)cc1 | 17.1
15 | Cc1cccc(/C=C2\Sc3ccc(C(=O)N4CCOCC4)cc3N(C)C2=O)c1 | -40.7
16 | COc1ccc(C(=O)Nc2cc(C)on2)cc1OC | 10
17 | COc1cc(Cl)c(CN2CCCC(CO)(Cc3ccccc3F)C2)cc1OC (stereo not drawn) | -20.1
18 | COc1ccccc1CNS(=O)(=O)c1c(C)nc2scc(C)n2c1=O | -8.78
19 | CC1CCN(C(=S)Nc2ccc(SC(F)F)cc2)CC1 | -33
20 | CCn1c(SCC(=O)NC2CC2)nnc1-c1cccc(OC)c1 | -66.6
21 | O=C(Nc1ccccn1)C1(c2ccccc2)CCCC1 | -3.92
22 | O=[N+]([O-])c1ccc(NCc2ccncc2)cc1 | -3.55
23 | O=C(Nc1nnc(-c2ccc(Cl)cc2)o1)c1cccc(N2C(=O)CCC2=O)c1 | 12.2
24 | O=C(COC(=O)c1ccc(S(=O)(=O)C(F)F)cc1)Nc1ccccc1C(=O)NC1CC1 | 11.5
25 | Cc1cc(C)c2c(CN3CCN(C)CC3)cc(=O)oc2c1 | -73.3

Row | SMILES | hERG current change (%, negative = inhibition) at 10uM [%]
26 | COc1ccccc1NC(=O)COn1nnc2ccc(S(=O)(=O)N3CCOCC3)cc21 | 4.92
27 | O=C(c1cnn2c(C(F)F)cc(-c3ccccc3)nc12)N1CCc2ccccc2C1 | -15.6
28 | CCC(C)NC(=O)CCc1c(C)nc2c(c(C)nn2-c2ccccc2)c1C (stereo not drawn) | -1.82
29 | Cl.O=C(c1ccc2c(c1)OCCO2)N1CCN(Cc2ccccc2)CC1 | 2.59
30 | CCCCCn1c(=O)[nH]c2cc(C(=O)Nc3ccc(OC)cc3)ccc2c1=O | 14.9
31 | O=C(OCCNc1ccc(C(F)(F)F)cc1[N+](=O)[O-])c1cc2ccccc2oc1=O | 4.72
32 | Cc1ccc(C2(C)NC(=O)N(CC(=O)N3CCN(S(=O)(=O)c4ccc(Cl)s4)CC3)C2=O)cc1 (stereo not drawn) | -58
33 | COc1ccccc1C(=O)Nc1ccnn1C1CCN(Cc2ccccc2OCCO)CC1 | -78.7
34 | CCOc1cc(C(=S)N2CCOCC2)ccc1OC(=O)c1cccc(C)c1 | -42
35 | O=C(CCCN1C(=O)CCC1=O)Nc1ccc(Cl)c(C(F)(F)F)c1 | -18.8
36 | CS(=O)(=O)N1N=C(c2cccs2)CC1c1ccccc1 (stereo not drawn) | -11.3
37 | O=C(CNC1CCCCC1)Nc1ccc(S(=O)(=O)N2CCCCC2)cc1 | 2.13
38 | O=C(COc1ccc(S(=O)(=O)N2CCCCC2)cc1)N1CCN(Cc2ccccc2)CC1 | -32.5
39 | COC(=O)C1(CC2CC(c3ccccc3)=NO2)CCN(C(=O)OC(C)(C)C)CC1 (stereo not drawn) | -11.4
40 | Cc1ccc(-c2nn(C)c(=O)c3ccccc23)cc1CN1CCOCC1 | -1.21
41 | CC(C)Oc1cccc(C(=O)C2CCCN(C(=O)c3cc(C4CC4)[nH]n3)C2)c1 (stereo not drawn) | -19.9
42 | CN1CCN(C(=O)C2=C[C@H](c3ccc(C(F)(F)F)cc3)C[C@H](OCc3ccc(CO)cc3)O2)CC1 | -40.4
43 | O=C(Cc1ccc(NC2=NC3CS(=O)(=O)CC3S2)cc1)NCCc1ccccc1 (stereo not drawn) | 6.22
44 | CN(CC(=O)Nc1ccc(Cl)c(C(F)(F)F)c1)C(=O)CCN1C(=O)C2CCCCC2C1=O (stereo not drawn) | -50.2
45 | CN(C)S(=O)(=O)c1ccc(NC(=O)CN2CCc3ccccc32)cc1 | 11.8
46 | CC(=O)Nc1ccc(-c2csc(-c3cccnc3)n2)cc1 | 3.98
47 | Cc1ccc(C)c(NS(=O)(=O)c2cc(C(=O)N3CCc4ccccc4C3)ccc2Cl)c1 | 8.24
48 | COc1cccc(CNC(=O)CCC(=O)n2ncc3cc(C)ccc32)c1OC | 3.67
49 | COc1ccc(CN2CCOCCOCCOCCOCCOCC2)cc1 | -20.7
50 | CCN(CC)S(=O)(=O)c1ccc(OC)c(NC(=O)C2CC(=O)N(c3ccc(C)cc3)C2)c1 (stereo not drawn) | -19.6

Row | SMILES | hERG current change (%, negative = inhibition) at 10uM [%]
51 | O=C(O)c1cncc(C#Cc2ccccc2)c1 | 1.39
52 | O=C(c1ccco1)N1CCN(Cc2nc3ccc([N+](=O)[O-])cc3c(=O)n2-c2ccccc2F)CC1 | -68.3
53 | O=C(c1cc(COc2ccc(-n3cncn3)cc2)on1)N1CCCC1 | -12
54 | O=C(CSc1nc(Nc2ccccc2)nc(N2CCOCC2)n1)NC1CCCCC1 | -3.3
55 | COC(=O)c1cc(-c2ccc(Br)cc2)on1 | 8.48
56 | CN(C)CCN(Cc1ccco1)S(=O)(=O)c1ccc(-c2ccc(=O)[nH]n2)s1 | -64.4
57 | COc1ccc(NC(=O)c2cccc(C#N)c2)cc1NS(=O)(=O)c1ccc(F)cc1 | 8.63
58 | Cc1ccc(S(=O)(=O)N2CCCCC2)cc1NC(=O)c1cc2ccccc2o1 | -7.85
59 | O=C1CC(=C(c2ccccc2)c2ccccc2)C(=O)N1CCCN1CCN(c2cccc(Cl)c2)CC1 | 1.35
60 | CCC(=O)c1ccc2ncccc2c1 | 12.2
61 | O=C(O)c1cc(-c2cccc(Cl)c2)nc2nc(N3CCCCC3)sc12 | 8.18
62 | Cc1cccc(N2CCN(C(=O)CC(NC(=O)c3ccccc3)c3ccccc3)CC2C)c1 (stereo not drawn) | -47.1
63 | O=C(N/N=C\c1ccc(Cl)s1)c1cccs1 | 23.2
64 | CCOC(=O)c1c(C)n(C)c2ccc(O)c(CN(C)C)c12.O=C(O)C(=O)O | -6.82
65 | CCOc1ccc(C(=O)Nc2ccccc2C#N)cc1[N+](=O)[O-] | -55.6
66 | O=C(CCCn1c(=S)[nH]c2ccsc2c1=O)Nc1ccc2c(c1)OCO2 | 17.2
67 | Cc1cc(=O)oc2cc(OC(C)C(=O)NCc3ccccn3)ccc12 (stereo not drawn) | 9.03
68 | Cc1ccc(-c2ccc(C(=O)NCCCNC(=O)c3cnccn3)o2)cc1Cl | 25.5
69 | O=C(COc1ccc(Cl)cc1Br)N1CCN(S(=O)(=O)c2ccccc2)CC1 | -9.19
70 | Cc1ccc(Cn2c(=O)n(Cc3ccco3)c(=O)c3ccccc32)cc1 | 16.3
71 | CC1(O)CCN2C(=O)CCc3cccc1c32 (stereo not drawn) | -9.44
72 | O=[N+]([O-])c1ccc(N2CCN(Cc3ccc4c(c3)OCO4)CC2)nc1 | -54.4
73 | Cc1ccc2[nH]c(=O)c(CN(Cc3ccccc3)Cc3nnnn3C3CCCC3)cc2c1 | -6.83
74 | COc1ccc(OC)c(N/C(N)=N/c2nc(C)cc(C)n2)c1 | -50.1
75 | C=CCSc1nnc2nc3[nH]c4c(C)cccc4c3nn12 | 4.32
